Out of some 2,100 compounds screened, about 1,100 (52%) were called active. About 29% were inconclusive and are not listed. Calls follow the shape of the dose curve; as a rule, active = well fitted inhibition curve with a large enough effect; inconclusive = small, poorly fitted or top-dose-only effect; inactive = no such curve, though single readings can be large or run the other way. The set was probably picked from earlier hits. Some of the results follow.
% is scaled to controls: 0 for no effect and ±100 for the full control effect; potency is read from the fitted curve at half-maximal effect.

Sequence of DNA dC->dU-editing enzyme APOBEC-3F (Homo sapiens) (Q8IUX4 whole entry, looked up): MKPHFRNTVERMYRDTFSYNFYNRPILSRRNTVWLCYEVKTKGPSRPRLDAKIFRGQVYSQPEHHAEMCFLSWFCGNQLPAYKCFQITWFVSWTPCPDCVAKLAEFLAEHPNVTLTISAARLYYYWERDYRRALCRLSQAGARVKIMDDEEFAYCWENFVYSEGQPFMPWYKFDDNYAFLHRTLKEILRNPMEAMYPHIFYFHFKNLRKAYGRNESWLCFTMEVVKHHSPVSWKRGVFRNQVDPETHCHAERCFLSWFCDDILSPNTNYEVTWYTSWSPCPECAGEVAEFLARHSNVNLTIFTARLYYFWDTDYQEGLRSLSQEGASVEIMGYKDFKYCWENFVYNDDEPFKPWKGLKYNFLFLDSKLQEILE

For the assay, the target named is DNA dC->dU-editing enzyme APOBEC-3F (Homo sapiens) (UniProt Q8IUX4). The assay is described as follows: qHTS for inhibitors of Vif-A3F interactions: Cherry picks counterscreen. Also: nearly all actives have a fitted effect of over 65% in size. As to conditions: HeLa A3F-eYFP/Vif cells, eYFP fluorescence, 24 h; series mostly up to 46.1 µM; activity, negative = inhibitor: at the top concentration. The procedure, abridged:
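Rescue of Vif-driven A3F-eYFP degradation read as cellular eYFP fluorescence after 24 h compound exposure (several concentrations) in stable HeLa cells; MG132 (2 mM stock) as positive control.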
(In general: qHTS replaces the single test concentration by a dilution series.)
For the molecule `Cc1cc(C(F)(F)F)c(C#N)c(SCC(=O)Nc2nc3ccccc3s2)n1`, the Potency is 16.4 µM (active). For `CCN(CC)c1ccc2cc(C(N)=O)c(=N)oc2c1`, the “activity, negative = inhibitor” value was 37.6% (inactive). With `COCCCNC(=S)N/N=C/c1ccc(OC)cc1`, the “activity, negative = inhibitor” value was -7.86% (inactive). Take `Nc1nonc1-c1nc2ccccc2n1Cc1ccc(F)cc1`: the Potency was 8.86 µM (active). As for `COc1ccc(OC)c(NC(=O)c2cc(-c3cc(C)cc(C)c3O)n[nH]2)c1`, the “activity, negative = inhibitor” value is -0.959% (inactive). Consider `NN=C1c2ccccc2C(=O)C1C(=O)C(c1ccccc1)c1ccccc1` (stereo not drawn), for which the Potency is 12.5 µM (active). As to `CCC(=O)NC(=S)Nc1cccc(Cl)c1N1CCCC1`, the “activity, negative = inhibitor” value was -20.3% (inactive).

For the molecule `CO/N=C\CC(=O)Nc1ccc(Cl)c(Cl)c1`, the Potency was 9.94 µM (active). Regarding `COc1cc2nc(/C=C/c3ccc(N(C)C)cc3)sc2cc1SC`, the Potency is 11.6 µM (active). As to `COc1ccc(NC2=CC(=O)CC(c3ccccc3)C2)c(OC)c1` (stereo not drawn), the Potency was 5.59 µM (active). Regarding `CN(C)CCCNc1cc(N2CCN(C3CCCCC3)CC2)c2noc3c2c1C(=O)c1ccccc1-3`, the Potency was 2.59 µM (active). Regarding `Cc1cc(C(=O)N/N=C/c2ccc3c(c2)OCO3)c2ccccc2n1`, the Potency was 4.44 µM (active). Consider `Nc1c(C(=O)c2ccccc2)sc2snc(SCC(=O)c3ccccc3)c12`, for which the Potency was 15.8 µM (active). `CCOC(=O)c1ccc(NC(=O)CSc2nc(-c3cccs3)cc(C(F)(F)F)c2C#N)cc1`: the Potency was 16.4 µM (active). With `Cn1ncc(N=Cc2c(O)ccc3ccccc23)c1C(=O)Nc1cccc(Cl)c1`, the Potency was 14.6 µM (active).

Take `O=C1[C@@H]2[C@@H](CN3CN(c4ccccc4)N=C(c4ccccc4)[C@@]23c2ccccc2)C(=O)N1c1ccccc1`: the “activity, negative = inhibitor” value is 15.5% (inactive). As for `O=C1CCCN1c1ccc(S(=O)(=O)Nc2ccc3c(c2)OCCO3)cc1`, the Potency was 3.96 µM (active). For `CC(=O)/C(=C\N(C)C)Sc1ccc(Cl)cc1`, the “activity, negative = inhibitor” value was 4.05% [at 36.9 µM] (inactive). With `Cc1ccc(/C(C#N)=C\c2ccc(N3CCOCC3)o2)cc1`, the Potency is 15.8 µM (active). Turning to `Cc1cc(C)c(N2C(=O)CC(Sc3ccccc3N)C2=O)c(C)c1` (stereo not drawn), the Potency is 15.8 µM (active). For the molecule `COc1cccc(Nc2nc(Nc3ccc(Cl)c(C(=O)O)c3)nc(C)c2[N+](=O)[O-])c1`, the “activity, negative = inhibitor” value is -17.5% [at 36.9 µM] (inactive). Turning to `CC(=O)c1cccc(NC(=O)/C=C/c2ccc([N+](=O)[O-])s2)c1`, the Potency was 16.4 µM (active). As to `CC(=O)Nc1cccc(-c2ccnc3c2CC(C)(C(=O)Nc2cccc(C(C)=O)c2)O3)c1` (stereo not drawn), the Potency is 9.94 µM (active). For `COc1ccc(/C=N\NC(=O)c2ccccc2F)cc1COc1ccc(F)cc1F`, the Potency is 2.23 µM (active). `CCC(=O)Nc1nonc1-c1nc2ccccc2n1Cc1ccccc1`: the Potency was 17.7 µM (active).

For `CCOc1ccccc1NC(=O)Cn1nnc(C(=O)NCc2cccs2)c1N`, the Potency was 1.46 µM (active).

As to `O=C1c2cccc3c([N+](=O)[O-])c(O)cc(c23)C(=O)N1Nc1ccccc1`, the Potency is 23.1 µM (active). The same measure, in the same setting: the same measure for `Cc1cccc(N2CCN(C(=O)c3ccncc3)CC2)c1C`: 9.94 µM (active); for `O=C(c1ccccc1F)n1c2c(c3ccccc31)CCCC2`: 11.2 µM (active). For the molecule `N#Cc1c(C(F)(F)F)cc(-c2cccs2)nc1SCC(=O)Nc1ccc(Cl)cc1`, the Potency is 7.31 µM (active).

Regarding `CCN1/C(=C/c2ccc3ccccc3[n+]2CC)C=Cc2ccccc21`, the “activity, negative = inhibitor” value is -22.3% (inactive). Turning to `COc1ccc(OC)c(/C=C/c2nc3ccccc3[nH]c2=O)c1`, the Potency is 5.8 µM (active). Consider `COc1cc(Cl)c(C)cc1Nc1nc2ccccc2nc1NS(=O)(=O)c1ccccc1`, for which the Potency is 1.46 µM (active). On the same count and under the same terms, the same measure for `CN(C)c1ccc(/C=C/C=C/c2ccnc3ccccc23)cc1`: 3.66 µM (active).

In the case of `Cc1cccc(CSc2cccc3cccnc23)c1`, the “activity, negative = inhibitor” value is -23.1% [at 36.9 µM] (inactive).

As to `COc1cccc(-c2ccc3c(N)c(C(=O)c4ccc(Br)cc4)sc3n2)c1`, the Potency was 23.1 µM (active). As for `COc1ccc(NC(=O)/C(C#N)=C/C=C/c2ccco2)cc1`, the Potency is 6.27 µM (active).

Turning to `C(=C/c1nccc2c1[nH]c1ccccc12)/c1ccc2c(c1)OCO2`, the “activity, negative = inhibitor” value is -27.4% [at 36.9 µM] (inactive).

As to `CC1CC(C)CN(CC(=O)c2c[nH]c3ccccc23)C1` (stereo not drawn), the Potency was 20.6 µM (active). Regarding `COc1cccc(Cn2c(-c3nonc3NC(C)=O)nc3ccccc32)c1`, the Potency was 9.2 µM (active). The same measure, in the same setting: the same measure for `Cc1cc(NC(=O)CSc2nc3c(C)cccc3cc2C#N)no1`: 6.51 µM (active).

As to `COc1ccccc1NC(=O)Cc1ccc(-c2ccccc2)cc1`, the “activity, negative = inhibitor” value is -0.174% (inactive).

Regarding `COc1cc(/C=C2/SC(=S)N(Cc3ccccc3)C2=O)cc(Cl)c1O`, the Potency is 3.96 µM (active). Still for that read-out and setting: the same measure for `Cc1ccc(C)c(Nc2nn3c(=O)c4ccc(C(=O)NCc5cccs5)cc4nc3s2)c1`: 20.6 µM (active); for `Cc1ccc2nc3sc(C(=O)N4CCCc5ccccc54)c(N)c3cc2c1`: 12.5 µM (active); for `CCOC(=O)c1ccc(NC(=O)CSc2nc(-c3ccc(OC)cc3)cc(C(F)(F)F)c2C#N)cc1`: 23.1 µM (active). Regarding `CCOc1ccccc1C1NC(=O)c2ccccc2N1` (stereo not drawn), the Potency is 3.53 µM (active).

In the case of `Cn1cccc1/C=C1\SC(=Nc2ccccc2)NC1=O`, the Potency is 5.59 µM (active).

`CC(=O)N/N=C/c1cc(C(C)C)cc(/C=N/NC(C)=O)c1O`: the “activity, negative = inhibitor” value was 1.76% (inactive).

As for `O=C(Nc1ccc([N+](=O)[O-])cc1)C(Cc1ccccc1)N1C(=O)c2cccc3cccc(c23)C1=O` (stereo not drawn), the Potency was 15.8 µM (active). Turning to `C/C(CC(=O)NCc1ccc(Cl)cc1)=N\NC(=O)COc1ccc(C)cc1Br`, the Potency is 15.8 µM (active). Turning to `N#Cc1ccc(/C=C\c2nccc3c2[nH]c2ccccc23)cc1`, the Potency is 15.8 µM (active). Turning to `N#Cc1c(C(F)(F)F)cc(-c2ccccc2)nc1SCc1nc(N)nc(N2CCOCC2)n1`, the Potency is 16.4 µM (active).

`N=c1n(CC(=O)c2ccc([N+](=O)[O-])cc2)c2ccccc2n1Cc1ccccc1`: the Potency was 20.6 µM (active).

In the case of `O=C(OCCC12CC3CC(CC(C3)C1)C2)c1ccc(NCc2cc(O)ccc2O)cc1`, the Potency was 15.8 µM (active).

As for `CCCN(CCC)c1ccc(/C=C/c2ccnc3ccccc23)cc1`, the Potency was 20.6 µM (active).

`N#C/C(=C\c1cccnc1)c1nc2ccccc2[nH]1`: the Potency is 14 µM (active). As to `CC(=O)c1c(C)oc2c1cc(NS(=O)(=O)c1ccc(Br)cc1)c1ccccc12`, the Potency was 2.91 µM (active).

For `CCOc1cc(/C=C2/SC(=S)N(CC3CCCO3)C2=O)ccc1O` (stereo not drawn), the Potency is 14.6 µM (active). With `S=C(Nc1cccc2ccccc12)NN1CCCCCC1`, the “activity, negative = inhibitor” value was -1.64% (inactive). Consider `CC(C)(C)NC(=S)N/N=C\c1ccc(-c2ccc([N+](=O)[O-])cc2)o1`, for which the Potency was 18.4 µM (active). With `O=[N+]([O-])c1ccc(N/N=C/c2c[nH]c3ccccc23)cc1`, the Potency was 16.4 µM (active).

Take `Cc1c2ccccc2nc2c(F)c(NC(C)C)c(F)c(F)c12`: the Potency is 6.51 µM (active).
